Compound activity as filed in PubChem.
Most compounds without a hit are left out; they make up all but 10% or so of the library.
JMJD2A Tudor: qHTS Assay for Inhibitors of JMJD2A-Tudor Domain. Lysine-specific demethylase 4A (Homo sapiens), O75164. AlphaScreen JMJD2A-Tudor / H3K4me3 peptide binding. Potency, µM (titrated, usually from 114 µM), for inactives: at the top dose activity change, negative = inhibition, most hits filed as inhibitors. 4.4% of 390,000 active. AID 504339, 2011; note: % is set by controls: 0 for no effect and ±100 for the full control effect; nearly all actives have a fitted effect of over 50% in size
GLS inhibitor: qHTS for Inhibitors of Glutaminase (GLS). Glutaminase kidney isoform, mitochondrial (Homo sapiens), O94925. AID 624170, 2012. 0.21% of 410,000 active. GLS enzymatic activity, qHTS titration. Potency, µM (titrated, usually from 45.5 µM), without a hit: at the highest dose activity change, negative = inhibition, hits mostly inhibitors; note: % is set by controls: 0 for no effect and ±100 for the full control effect
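hKGA in 45 mM KH2PO4 (pH 8.2), 0.02% Tween-20 with compound, then 1mM L-Glutamine (stock as added) plus glutamate oxidase/HRP/Amplex red coupling mix. Fluorescence read initially and after 30 min at RT; signal change reflects glutamate formation.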
G9a inh: qHTS Assay for Inhibitors of Histone Lysine Methyltransferase G9a. Histone-lysine N-methyltransferase EHMT2 (Homo sapiens), Q96KQ7. G9a H3K9 monomethylation, AlphaScreen, 2 h. Potency, µM (top dose mostly 102 µM), inactives show at the top dose activity, negative = inhibition, usual class: inhibitors. 8.8% of 350,000 active; note: % is set by controls: 0 for no effect and ±100 for the full control effect; nearly all actives have a fitted effect of over 75% in size
Target sequence (Q96KQ7 913-1193 limits assumed): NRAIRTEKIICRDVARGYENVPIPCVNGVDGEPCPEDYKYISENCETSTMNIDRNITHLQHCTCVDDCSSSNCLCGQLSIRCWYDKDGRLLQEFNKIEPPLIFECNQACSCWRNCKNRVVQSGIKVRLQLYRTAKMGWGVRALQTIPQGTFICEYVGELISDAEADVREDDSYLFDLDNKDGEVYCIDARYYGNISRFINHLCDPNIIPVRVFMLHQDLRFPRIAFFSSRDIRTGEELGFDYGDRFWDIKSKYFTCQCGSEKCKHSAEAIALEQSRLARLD
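AlphaScreen read-out: biotin-H3K9 peptide (500 nM) methylation by 20 nM enzyme with 20 uM SAM, 2 h at room temperature after 15 min compound preincubation; anti-monomethyl H3K9 antibody plus donor/acceptor beads, 10 min dark.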
L3MBTL1 block: qHTS Assay for the Inhibitors of L3MBTL1 | 0.66% of 230,000 active | Potency, µM (top dose mostly 57.1 µM), for inactives: at the top dose activity, negative = inhibition, actives largely listed as inhibitors | AlphaScreen L3MBTL1–H3K9me1 peptide binding; note: % is set by controls: 0 for no effect and ±100 for the full control effect; nearly all actives have a fitted effect of over 60% in size
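Displacement of a biotinylated histone H3(1-15) peptide monomethylated at Lys9 (75 nM) from L3MBTL1 (50 nM) was measured by AlphaScreen after a 30 min room-temperature compound incubation; cefsulodin titration served as intraplate control.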
BAZ2B block: qHTS Assay for Inhibitors of BAZ2B | AID 504333, 2011 | AlphaScreen BAZ2B-H3K14Ac peptide displacement | Potency, µM (top dose mostly 114 µM), without a hit: top-dose activity change, negative = inhibition, usual class: inhibitors | 4.4% of 360,000 active; note: % is set by controls: 0 for no effect and ±100 for the full control effect; nearly all actives have a fitted effect of over 60% in size
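Protein-peptide AlphaScreen: BAZ2B 50 nM, b-H3K14Ac 50 nM, 1x PBS pH 7.4 + 0.01% Tween-20. Preincubation 30 min RT; cpd 30 min RT (top 110 uM); beads 20 min RT, light-protected.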
HP1b chromo inh: HTS for Inhibitors of HP1-beta Chromodomain Interactions with Methylated Histone Tails; Potency, µM (highest dose often 114 µM), for the others: at the top dose activity change, negative = inhibition, actives largely listed as inhibitors; AlphaScreen HP1-beta / biotin-H3K9me3 peptide binding; Chromobox protein homolog 1 (Homo sapiens), P83916; 0.56% of 390,000 active; note: nearly all actives have a fitted effect of over 70% in size
Target sequence (P83916 whole entry, looked up): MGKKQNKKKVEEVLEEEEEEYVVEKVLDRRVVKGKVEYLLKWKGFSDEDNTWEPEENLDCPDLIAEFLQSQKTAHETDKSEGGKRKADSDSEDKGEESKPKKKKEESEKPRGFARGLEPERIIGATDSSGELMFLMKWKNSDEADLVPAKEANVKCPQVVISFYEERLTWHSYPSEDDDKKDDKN
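HP1-beta protein (50 nM final) preincubated 30 min at room temperature with biotinylated H3(1-18)K9me3 peptide (50 nM) in PBS pH 7.4, 0.01% Tween-20, then compound added for 30 min. AlphaScreen streptavidin donor/nickel chelate acceptor beads (10 ug/mL final), 30 min dark, luminescence read.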
* hit, by the source's call; ? = inconclusive; . = no result given; ! = a repeat was not active; [ ] = another dose, or the depositor's remark. Calls come from the whole dose curve; as a rule, active = well fitted curve in the direction sought with a large enough effect; inconclusive = small, poorly fitted or top-dose-only effect, or another doubt; inactive = no such curve, though single readings can be large; an effect the other way counts as inactive or inconclusive. Potency is the fitted concentration of half-maximal effect.

SMILES	JMJD2A Tudor	GLS inhibitor	G9a inh	L3MBTL1 block	BAZ2B block	HP1b chromo inh
O=C1/C(=C/c2cccs2)SC(=S)N1CC(=O)N1CCCCC1CCO (stereo not given)	0%	0%	71µM*	.	?	39%
O=S(=O)(NCC1CCN(Cc2ccccc2)CC1)c1ccccc1C(F)(F)F	-5%	-2%	6%	.	-14%	7%
COc1ccc(C(=O)NCC(=O)OCC(=O)N2N=C(c3ccc(Cl)cc3)CC2c2ccco2)cc1OC (stereo not given)	-35%	2%	20µM*	7%	-27%	17%
CC(=O)C1=C(C)NC(SCc2ccc(C#N)cc2)=C(C#N)C1c1ccco1 (stereo not given)	20µM*	-3%	?	4%	-33%	34%
O=C(NNc1c(Cl)cccc1Cl)c1ccno1	-13%	21%	-16%[59 µM]	2%	-2%	41%
CCOC(=O)c1cc2c(=Cc3ccc(N(C)C)cc3)c3ccccc3n2[n+]1C	25µM*	29%	.	.	.	50µM*
CC(C)c1ccc(NC(=O)C2CCCN(S(=O)(=O)c3ccc(Br)s3)C2)cc1 (stereo not given)	-12%	-1%	5%[59 µM]	.	0%	4%
C/C(CC(=O)Nc1ccccn1)=N\NC(=O)c1ccccc1	.	.	16%[59 µM]	2%	-7%	.
C=CCc1cccc(Cl)c1OCCCNC1CCCC1	50µM*	-13%	.	-6%	?	8%
CC(CNC(=O)C1CCCCC1)NC(=O)C1CCCCC1 (stereo not given)	-4%	8%	-35%[59 µM]	17%	16%	25%
CCCC[C@]12Cc3ccccc3[C@H](O1)C1=C(O2)C(=O)c2ccccc2C1=O	.	.	19%[2.33 µM]	.	5%[22.9 µM]	.
Cc1cc(C(=O)N/N=C/c2cc([N+](=O)[O-])ccc2O)c2ccccc2n1	25µM*	-4%	32%[59 µM]	18µM*	18µM*	25%
COc1ccc(OC)c(C(c2nnnn2CC2CCCO2)N2CCN(C)CC2)c1 (stereo not given)	-14%	4%	?	.	79µM*	17%
Cc1ccn2c(=O)c(C(=O)NCCc3ccc(S(N)(=O)=O)cc3)c(O)nc2c1	-18%	4%	-43%[59 µM]	.	1%	25%
CN(C1CCCC1)C1CCN(C(=O)CNC(=O)/C=C/c2ccccc2)CC1	-14%	12%	-11%[59 µM]	1%	-4%	14%
CCCCN(C)CCNC(=O)c1ccc(Cn2c(=O)[nH]c3cc(OC)c(OC)cc3c2=O)cc1	-12%	3%	-38%[59 µM]	.	-2%	26%
Cc1cc(OC(=O)c2ccc(F)cc2)c([N+](=O)[O-])c(=O)[nH]1	4%	2%	?	.	-27%	16%[57 µM]
CC(=O)Nc1cccc(NC(=O)c2ccc(C)c([N+](=O)[O-])c2)c1	-6%	0%	-37%	.	-17%	7%
C#CCOc1ccc(/C=C2/C(=O)ON=C2C)cc1Br	-9%	4%	35µM*	.	-5%	8%
Cc1cc2c(s1)c1cnn(Cc3cc(OC(F)(F)F)ccc3F)c(=O)c1n2C	-11%	.	.	.	.	.
COc1ccc2cc(/C=C/C(=O)N3CCN(CC(=O)N4CCCCCC4)CC3)ccc2c1	-22%	3%	71µM*	.	-17%	42%
O=C(Nc1ccc([N+](=O)[O-])cc1Cl)c1cc(Cl)ccc1O	?	-1%	7.9µM*!	-4%	-3%	11%
O=C(O)CC1S/C(=N/N=C/C=C/c2ccccc2)NC1=O (stereo not given)	79µM*	10%	7.9µM*	10%	79µM*	22%
O=C(O)CSc1cccc2cccnc12	8%	-2%	14µM*!	-4%	?	9%
CCOC(=O)C1=C(C)Nc2nc(SCC)nn2C1c1ccc(OC)cc1 (stereo not given)	12%[57.1 µM]	4%	25%[12.7 µM]	.	4%	14%
SMILES	JMJD2A Tudor	GLS inhibitor	G9a inh	L3MBTL1 block	BAZ2B block	HP1b chromo inh
CCN(CC(=O)Nc1ccc(C(C)=O)cc1)CC(=O)Nc1ccc2c(c1)OCCO2	0.32µM*	-11%	.	-5%	.	?
CC(C)CC(=O)Nc1nc2c(s1)CC(C(C)(C)C)CC2 (stereo not given)	-3%	-7%	-21%[59 µM]	.	-14%	21%
Cc1ccccc1N(CC(=O)N/N=C/c1cc(C)n(-c2ccccc2C)c1C)S(C)(=O)=O	?	4%	10µM*	.	?	-3%
N#C/C(=C/c1ccc(N2CCCC2)c([N+](=O)[O-])c1)c1nc2ccccc2[nH]1	-12%	.	11%[2.33 µM]	-7%	-5%	8%
CCOc1ccccc1NS(=O)(=O)c1c(C)nc2sccn2c1=O	3%	20%	7%[59 µM]	.	-10%	36%
CCOC(=O)c1cnc2nc[nH]n2c1=O	-27%	-3%	56µM*	33%	16%	25%
Cc1cccc(N2CCN(C(=O)C3CCN(c4ncnc5c4nc4n5CCCCC4)CC3)CC2)c1C	?	2%	-13%	.	?	13%
CSc1ccc(/C=N/NC(=O)c2cc(O)cc(O)c2)cc1	-28%	12%	6%[59 µM]	-7%	-7%	19%
Cc1cccc2c1cnn2C(=O)Nc1ccc(Br)cc1F	10%	-4%	35µM*	.	-6%	24%
NC(=O)CC(NC(=O)c1ccccc1)c1ccc(N2CCCCCCC2)c([N+](=O)[O-])c1 (stereo not given)	-35%	-5%	45µM*	-7%	?	9%
c1cnc2nc3c4ccccc4c4ccccc4c3nc2c1	?	-23%	.	.	.	34%
Cc1cccc(Nc2nnc(-c3ccc(C)c(S(=O)(=O)NCC4CCCO4)c3)c3ccccc23)c1 (stereo not given)	-6%	24%	-48%[59 µM]	.	1%	31%
O=C(CCCn1c(=O)c2cccn2c2cccnc21)Nc1ccccc1C(F)(F)F	-19%	-17%	-6%[59 µM]	.	-9%	16%
CC(C)NC(=O)C(=O)NNC(=O)CCc1ccccc1	14µM*	2%	?	-4%	-39%	20%
CCOCCCNCc1ccc(Cl)cc1	1.1µM*	6%	11µM*	5%	71µM*	?
Nn1c(Cc2ccccc2)n[nH]c1=S	10µM*	14%	.	-10%	-20%	22%
Cc1cc(-n2c(=O)[nH]c(=O)n(C)c2=O)ccc1Oc1ccc(S(=O)(=O)C(F)(F)F)cc1	.	1%	.	.	.	.
